Reference: PubChem BioAssay AID1159580 (chemical genetic matrix, 2015)
“And” between values parts separate entries of the source, which are not always exact repeats. Equal entries are not always repeated. The whole screen tested about 5,500 compounds, of which about 2,000 (36%) were called active. Inconclusive results (about 18%) are left out. No stated cut-off is given here; in the data, active means normalized growth mostly below about 0.91 (no sharp cut-off); inconclusive means no clear call, values can overlap the other calls; inactive means mostly above about 0.92. This is one part of the list.

Assay: chemical genetic growth profiling, strain panel (AID 1159580);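 further: tested at 20 µM; growth read once vehicle control cultures reached saturation at 30 °C; 1 = growth at the plate median or of vehicle wells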
Conditions: S. cerevisiae deletion strains, growth OD

Measured: normalized growth

Cc1ccc(C(C)C)cc2c(C)ccc1-2
inactive: locus YAL013W, strain DEP1, stronger effect = lower value 1 | locus YAL021C, strain ccr4, stronger effect = lower value 1 | locus YAL026C, strain drs2, stronger effect = lower value 1.02 | locus YAL030W, strain snc1, stronger effect = lower value 1 | locus YBL061C, strain skt5, stronger effect = lower value 1 | locus YBR009C, strain hhf1, stronger effect = lower value 0.999 | locus YBR021W, strain FUR4, stronger effect = lower value 1.01 | locus YBR023C, strain chs3, stronger effect = lower value 1 | locus YBR171W, strain sec66, stronger effect = lower value 1.02 | locus YBR229C, strain ROT2, stronger effect = lower value 1 | locus YBR231C, strain swc5, stronger effect = lower value 1 | locus YBR279W, strain paf1, stronger effect = lower value 1.01 | locus YCL011C, strain gbp2, stronger effect = lower value 1.01 | locus YCL016C, strain dcc1, stronger effect = lower value 0.985 | locus YCL029C, strain bik1, stronger effect = lower value 1.03 | locus YCL061C, strain MRC1, stronger effect = lower value 1.01 | locus YCL069W, strain vba3, stronger effect = lower value 0.996 | locus YCR088W, strain abp1, stronger effect = lower value 1.01 | locus YDL005C, strain med2, stronger effect = lower value 1.01 | locus YDL035C, strain GPR1, stronger effect = lower value 1 | locus YDL040C, strain nat1, stronger effect = lower value 0.99 | locus YDL074C, strain BRE1, stronger effect = lower value 0.944 | locus YDL101C, strain DUN1, stronger effect = lower value 0.991 | locus YDL134C, strain PPH21, stronger effect = lower value 0.984 | locus YDL185W, strain tfp1, stronger effect = lower value 1.02 | locus YDL192W, strain arf1, stronger effect = lower value 1.02 | locus YDR001C, strain nth1, stronger effect = lower value 1 | locus YDR069C, strain doa4, stronger effect = lower value 1 | locus YDR101C, strain arx1, stronger effect = lower value 1.02 | locus YDR137W, strain rgp1, stronger effect = lower value 0.978 | locus YDR159W, strain sac3, stronger effect = lower value 1.05 | locus YDR162C, strain NBP2, stronger effect = lower value 1 | locus YDR195W, strain ref2 0.975 | locus YDR297W, strain sur2, stronger effect = lower value 1 | locus YDR318W, strain mcm21, stronger effect = lower value 1.01 | locus YDR334W, strain swr1, stronger effect = lower value 1 | locus YDR335W, strain msn5, stronger effect = lower value 0.997 | locus YDR388W, stronger effect = lower value 1.03 | locus YDR392W, strain spt3, stronger effect = lower value 0.906 | locus YDR502C, strain sam2, stronger effect = lower value 1 | locus YEL003W, strain gim4, stronger effect = lower value 0.998 | locus YEL037C, strain rad23, stronger effect = lower value 1 | locus YEL061C, strain CIN8 (second series), stronger effect = lower value 1 | locus YEL061C, strain CIN8, stronger effect = lower value 0.998 | locus YER015W, strain faa2, stronger effect = lower value 1 | locus YER016W, strain bim1, stronger effect = lower value 1 | locus YER110C, stronger effect = lower value 1.04 | locus YER111C, strain swi4, stronger effect = lower value 1.01 | locus YER155C, strain BEM2 (second series), stronger effect = lower value 0.998 | locus YER155C, strain BEM2, stronger effect = lower value 1.01 | locus YER167W, strain BCK2, stronger effect = lower value 0.988 | locus YFR010W, strain ubp6, stronger effect = lower value 1.01 | locus YGL078C, strain dbp3, stronger effect = lower value 1.02 | locus YGL086W, strain mad1, stronger effect = lower value 0.994 | locus YGL167C, strain pmr1, stronger effect = lower value 1.01 | locus YGL173C, strain kem1, stronger effect = lower value 1.01 | locus YGL227W, strain vid30, stronger effect = lower value 1.01 | locus YGL240W, strain doc1, stronger effect = lower value 1.01 | locus YGL248W, strain PDE1, stronger effect = lower value 1 | locus YGL253W, strain hxk2, stronger effect = lower value 1.03 | locus YGR078C, strain PAC10, stronger effect = lower value 0.948 | locus YGR135W, strain pre9, stronger effect = lower value 1.03 | locus YGR252W, strain gcn5, stronger effect = lower value 1.02 | locus YHR013C, strain ard1, stronger effect = lower value 1.02 | locus YHR027C, strain rpn1, stronger effect = lower value 1 | locus YHR030C, strain SLT2, stronger effect = lower value 1 and 0.968 | locus YHR079C, strain IRE1 (second series), stronger effect = lower value 1.02 | locus YHR079C, strain IRE1, stronger effect = lower value 0.977 | locus YHR094C, strain hxt1, stronger effect = lower value 1.02 | locus YHR129C, strain ARP1, stronger effect = lower value 1 | locus YHR142W, strain chs7, stronger effect = lower value 1.02 | locus YHR200W, strain rpn10, stronger effect = lower value 1.02 | locus YIL066C, strain RNR3, stronger effect = lower value 0.986 | locus YIL073C, strain SPO22, stronger effect = lower value 1.09 | locus YIL125W, strain kgd1, stronger effect = lower value 1.01 | locus YIR030C, strain dcg1, stronger effect = lower value 1.02 | locus YJL092W, strain hpr5, stronger effect = lower value 1 | locus YJL095W, strain BCK1 (second series), stronger effect = lower value 1 | locus YJL095W, strain BCK1, stronger effect = lower value 0.972 and 1.03 | locus YJL115W, strain asf1, stronger effect = lower value 0.992 | locus YJL129C, strain trk1, stronger effect = lower value 1.01 | locus YJL134W, strain LCB3, stronger effect = lower value 1 | locus YJL154C, strain vps35, stronger effect = lower value 0.999 | locus YJL164C, strain tpk1, stronger effect = lower value 0.991 | locus YJL166W, strain qcr8, stronger effect = lower value 0.994 | locus YJL168C, strain set2, stronger effect = lower value 1.02 | locus YJL187C, strain SWE1 (second series), stronger effect = lower value 0.995 | locus YJL187C, strain SWE1, stronger effect = lower value 1.01
